For 89 compounds, inhibition results are on record in PubChem BioAssay AID485270 (The Scripps Research Institute Molecular Screening Center, 2010).

The whole screen tested about 330,000 compounds, of which about 5,800 (1.8%) were called active. Rule as the data show it: active = inhibition mostly above about 38% (no sharp cut-off); inactive = mostly below about 40%. Many of the other results were omitted from the sample, so actives are more common in it than they were.

For this assay, the target named is Orexin/Hypocretin receptor type 1 (Homo sapiens) (UniProt O43613). In words: antagonists of human orexin 1 receptor (OX1R) (AID 485270).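 Also: 0% = agonist challenge alone and 100% = reference antagonist.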 As to conditions: OX1R-expressing cells, FRET antagonist read-out; at 6.6 µM; active compounds read high.
Orexin/Hypocretin receptor type 1 (Homo sapiens), sequence (O43613 whole entry, looked up): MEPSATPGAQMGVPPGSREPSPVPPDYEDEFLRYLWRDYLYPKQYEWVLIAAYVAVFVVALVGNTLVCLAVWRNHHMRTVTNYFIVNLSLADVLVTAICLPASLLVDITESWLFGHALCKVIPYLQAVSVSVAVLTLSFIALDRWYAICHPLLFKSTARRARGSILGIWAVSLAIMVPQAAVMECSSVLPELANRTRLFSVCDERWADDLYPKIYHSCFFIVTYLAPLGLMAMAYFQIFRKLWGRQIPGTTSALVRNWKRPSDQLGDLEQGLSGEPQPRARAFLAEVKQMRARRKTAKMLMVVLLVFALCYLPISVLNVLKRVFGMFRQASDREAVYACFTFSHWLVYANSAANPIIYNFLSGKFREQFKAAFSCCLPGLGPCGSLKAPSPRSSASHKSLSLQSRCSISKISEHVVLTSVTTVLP
For the compound `Cc1nn(-c2ccc([N+](=O)[O-])cc2)c(N)c1-c1ccccc1`, the inhibition – broadly, the drop in the measured response relative to a control, in per cent – is 62.8% (active).

As for `CC(=O)Oc1ccccc1C(=O)Nc1ncc([N+](=O)[O-])s1`, the inhibition is 86% (active).

Turning to `Cc1cccc(NC(=O)C2CCCN(C(=O)Nc3ccc(F)cc3)C2)c1C` (centres undefined), the inhibition is 21.2% (inactive).

`NS(=O)(=O)c1ccc(CCNC(=O)c2ccc(Cl)cc2[N+](=O)[O-])cc1`: the inhibition was 26.8% (inactive).

For the compound `O=C(COC(=O)c1cccc(Cl)c1)NC(=O)NCc1ccccc1`, the inhibition was 4.12% (inactive).

On to `N#CC(=C1CCCC1)c1nc(-c2ccc(Cl)cc2)cs1`, for which the inhibition was 20.1% (inactive).

With `Cc1ccc(C)c(S(=O)(=O)N2CCN(c3ncnc4sccc34)CC2)c1`, the inhibition was 28.6% (active).

In the case of `CC[C@]12c3[nH]c4cc(CCC(=O)N(C)C)ccc4c3CCN1C(=O)[C@@H](CC(=O)NCCCn1ccnc1)C[C@@H]2C(=O)N1CCN(C(=O)C2CC2)CC1`, the inhibition was 10.3% (inactive).

As to `NS(=O)(=O)c1ccc(CCNC(=O)CNC(=O)Cc2ccccc2)cc1`, the inhibition was 1.42% (inactive).

As for `Cc1cccc(NC(=O)Nc2cccc(Oc3c(F)c(F)c(F)c(F)c3F)c2)c1`, the inhibition was 45.9% (active).

With `CC(=O)Nc1ccc(NC(=O)COC(=O)C2CCC(C(C)(C)C)CC2)cc1` (centres undefined), the inhibition was 7.49% (inactive).

`Cc1ccc2nc3c(cc(C(=O)NCCc4ccccc4)c(=N)n3CC3CCCO3)c(=O)n2c1` (centres undefined): the inhibition is 57.5% (active).

With `COc1cc(NC(=O)Nc2ccc(C)cc2)cc([N+](=O)[O-])c1`, the inhibition is 45.8% (active).

For the compound `Nc1cccnc1Sc1ccccc1`, the inhibition is 15.4% (inactive).

As to `O=C(NCCC1CCCCN1S(=O)(=O)c1cccs1)C(=O)Nc1ccc(F)cc1F` (centres undefined), the inhibition is 12.6% (inactive).

As for `COc1cccc(NC(=O)COC(=O)c2ccc3ccccc3n2)c1`, the inhibition was 10.5% (inactive).

As to `CC(=O)N1Cc2ccccc2CC1C(=O)O` (centres undefined), the inhibition was 2.65% (inactive).

As to `COC(=O)c1ccc(C)c(NC(=O)Cn2c(C)csc2=O)c1`, the inhibition is 2.56% (inactive).

On to `O=C(CSc1nnc(-c2c[nH]c3ccccc23)o1)c1ccccc1`, for which the inhibition is 29.7% (inactive).

`COc1ccc(C(=O)NC2CC(C)(C)Cc3c2cnn3-c2ccccc2C)o1` (centres undefined): the inhibition was 71.7% (active).

As for `COc1ccc(C(=O)O/N=C(\N)c2ccccn2)cc1[N+](=O)[O-]`, the inhibition is 28.6% (active).

Turning to `Cc1ccc(NS(=O)(=O)c2c(C)[nH]c(C)c2C(=O)N2CCCCC2)c(C)c1`, the inhibition was 21.7% (inactive).

`Cc1n[nH]c(=O)c2c(NC(=O)CSc3cc(Cl)ccc3Cl)oc(C)c12`: the inhibition was 15.7% (inactive).

Regarding `O=C(Cn1cc(C(F)(F)F)ccc1=O)Nc1ccc2c(c1)OCCO2`, the inhibition is 1.4% (inactive).

Regarding `Cc1cc(C)nc(N/N=C/c2c(C)oc3ccccc23)n1`, the inhibition is 24.7% (inactive).

`O=C(COC(=O)CSc1ccccc1)Nc1ccc(F)cc1F`: the inhibition was 13.6% (inactive).

Regarding `CC1CCCCC1NC(=O)CCS(=O)(=O)c1cccc2nonc12` (centres undefined), the inhibition is 57.3% (active).

With `Cc1ccc(NC(=O)c2ccc(Cl)nc2)cc1S(=O)(=O)N1CCOCC1`, the inhibition is 5.02% (inactive).

Regarding `O=C(NCc1ccc2c(c1)OCO2)c1cc([N+](=O)[O-])ccc1N1CCOCC1`, the inhibition is 19.9% (inactive).

For the compound `CC(C)OCCCNc1ncnc2c1[nH]c1ccc(F)cc12`, the inhibition was 64.8% (active).

On to `O=C(COC(=O)c1ccco1)Nc1ccc(Cl)cn1`, for which the inhibition is 1.22% (inactive).

For the compound `COC(=O)CSc1snnc1-c1ccc(Cl)c(Cl)c1`, the inhibition is 33.7% (inactive).

As to `C=CC[C@H](CC(=O)OC(C)(C)C)C(=O)OC[C@H]1CCCN1C(=O)[C@H](CC=C)CC(=O)N(CCO)Cc1ccccc1`, the inhibition is 2.54% (inactive).

Turning to `CCOc1ccc(N(CC)S(=O)(=O)c2cccc3nsnc23)cc1`, the inhibition is 21.1% (inactive).

For `COc1ccc(NC(=O)CSc2nnc(-c3cccs3)n2Cc2ccco2)cc1OC`, the inhibition was 41.6% (active).

In the case of `O=C(CN1CCCC1)N1CCN(c2ccccc2)CC1`, the inhibition was 3.2% (inactive).

Turning to `COc1ccc2oc(=O)c(C(=O)NCc3ccccn3)cc2c1`, the inhibition is 95.3% (active).

With `CNC(=O)CN1C(=O)NC(c2ccccc2)(c2ccccc2)C1=O`, the inhibition was 27% (inactive).

Take `COc1cc(-c2nnc(NC(=O)C3=COCCO3)o2)cc(OC)c1OC`: the inhibition is 4.19% (inactive).

Take `CC(=O)c1c(OCC(=O)N(C)C2CCCCC2)ccc2c(C)cc(=O)oc12`: the inhibition was 2.71% (inactive).

Consider `Nc1nc(-c2sc3nc4c(cc3c2N)CCCC4)nc(N2CCOCC2)n1`, for which the inhibition was 95.8% (active).

For the compound `CC(=O)c1ccc2c(c1)OCCOCCOc1ccc(C(C)=O)cc1OCCOCCO2`, the inhibition was 0.66% (inactive).

As to `COc1ccc(Nc2oc(-c3ccccc3Cl)nc2C#N)cc1`, the inhibition was 29.4% (inactive).

As to `Cc1nn(Cc2ccccc2)c(Cl)c1C(=O)OC1CCOC1=O` (centres undefined), the inhibition is 21.6% (inactive).

With `CCc1ccc(C(=O)N2CCN(S(=O)(=O)c3sc(C(=O)O)c(C)c3C(=O)O)CC2)cc1`, the inhibition is 0.64% (inactive).

Take `O=C(Nc1cccc(S(=O)(=O)NC2=NCCC2)c1)c1ccc(F)cc1F`: the inhibition was 3.06% (inactive).

For the compound `COc1ccccc1/C=C1\SC(=O)N(CCC(=O)N(C)C2CCS(=O)(=O)C2)C1=O` (centres undefined), the inhibition was 16.6% (inactive).

Consider `O=C(C[C@H]1C[C@H](C(=O)N2CCOCC2)[C@@]2(CCC3CCCC3)c3[nH]c4ccc(Cl)cc4c3CCN2C1=O)NCc1ccco1`, for which the inhibition is 14.4% (inactive).

With `Cc1cccc(N=Nc2c(C)[nH]n(-c3ccccc3)c2=O)c1`, the inhibition was 6.48% (inactive).

For the compound `O=C(Cc1ccccc1)n1nc(-c2ccccc2)nc1NCc1ccco1`, the inhibition is 16.1% (inactive).

`CC(C)NC(=O)Nc1cccc2c1O[C@H](CN(C)S(=O)(=O)c1cccs1)[C@@H](C)CN([C@H](C)CO)C2=O`: the inhibition is -2.12% (inactive).

Regarding `CC1CCCCC1NC(=O)Cn1cnc2c1c(=O)n(C)c(=O)n2C` (centres undefined), the inhibition is 4.33% (inactive).

On to `CNC(=O)c1cccc2nc3ccccc3nc12`, for which the inhibition was 61.4% (active).

As for `CC[C@]1(C(=O)OC)[C@H]2C(=O)N(Cc3ccccc3)C(=O)[C@H]2[C@H]2CN=C(SCc3ccccc3)N21`, the inhibition was 9.69% (inactive).

Turning to `O=C(c1ccc(N2CCOCC2)c([N+](=O)[O-])c1)N1CCN(c2ccccc2F)CC1`, the inhibition is 7.32% (inactive).

`CN(C)C(=O)c1coc2nc3ccccc3nc12`: the inhibition is 7.78% (inactive).

With `Cc1cccc(-c2noc(-c3ccc(F)cc3)n2)c1`, the inhibition is 1.69% (inactive).

Take `c1ccc(-c2nnc(SCc3nc4ccccc4[nH]3)o2)cc1`: the inhibition is 16.7% (inactive).

As for `COc1ccccc1NC(=O)COC(=O)CNC(=O)C1CCCCC1`, the inhibition was 5.3% (inactive).

As for `Cc1ccc(-c2cccc([C@H]3[C@@H]4C=CC[C@@H](C)[C@@H]4C(=O)N3Cc3ccccc3)c2)cc1`, the inhibition is 5.7% (inactive).

For `Fc1ccccc1/C=N/n1c(-c2cccnc2)n[nH]c1=S`, the inhibition was 11.6% (inactive).

For the compound `Cc1cc(OCCCC(=O)NCCN2C(=O)S/C(=C\c3cccnc3)C2=O)ccc1Cl`, the inhibition was 97.5% (active).

For `Cn1cccc1C(=O)OCC(=O)c1ccc(Br)s1`, the inhibition is 5.79% (inactive).

`Cc1ccc(C)c(NC(=O)CN(C)C(=O)COc2ccc3ccccc3c2)c1`: the inhibition is 19.9% (inactive).

With `Cc1cc(N2CCCC2)ccc1NC(=O)COc1ccc(Cl)cc1`, the inhibition was 8.39% (inactive).

Take `COc1cc(OC)cc(-c2c(C#Cc3ccsc3)c3cc(-c4ccc(OC)cc4F)ccc3n2C)c1`: the inhibition is 9.29% (inactive).

As for `O=C(OCC(=O)N1CCCCC1)c1ccc(OC(F)(F)F)cc1`, the inhibition was 10.9% (inactive).

As for `COc1cc(OC)cc(-c2cc3ccc(F)cc3cn2)c1`, the inhibition was 18.6% (inactive).

Turning to `CN(CC(=O)Nc1ccc(OC(F)F)cc1)S(=O)(=O)/C=C/c1ccccc1`, the inhibition is 6.62% (inactive).

For the compound `O=C(COC(=O)COc1cc(Cl)c(Cl)cc1Cl)NC1CC1`, the inhibition is 6.97% (inactive).

As for `CCSc1nsc(NC(=O)Nc2ccccc2OC)n1`, the inhibition is 6.99% (inactive).

With `N/C(=N\OC(=O)c1ccc([N+](=O)[O-])cc1)c1ccccn1`, the inhibition was 53.4% (inactive).

For the compound `O=C(CN1C(=O)NC(Cc2ccccc2)(Cc2ccccc2)C1=O)NCC1CCCCC1`, the inhibition was 42.4% (active).

As to `CCN(CC(=O)NCc1ccc(F)cc1)S(=O)(=O)c1ccc(Cl)s1`, the inhibition was 6.16% (inactive).

In the case of `C=CCC[C@H](Cc1ccc(F)cc1)C(=O)OC[C@H](C)NC(=O)[C@H](CC=C)CC(=O)N(CCO)Cc1ccccc1`, the inhibition is 17.6% (inactive).

Take `CC(C)(C)OC(=O)C[C@@H]1C/C=C\C[C@@H](CC(=O)N[C@H](CO)Cc2ccccc2)C(=O)NC[C@@H](c2ccccc2)OC1=O`: the inhibition is 8.95% (inactive).

Consider `Cc1ccc(NC(=O)C2CCCN2S(=O)(=O)c2cccc3cccnc23)c(C)c1` (centres undefined), for which the inhibition was 21.6% (inactive).

For `CC(=O)Nc1ccc(Nc2c([N+](=O)[O-])cc(S(C)(=O)=O)cc2[N+](=O)[O-])cc1`, the inhibition was 98% (active).

Take `Nn1c(SCC(=O)Nc2ccc3c(c2)CCC3)nnc1C1CC1`: the inhibition is 10.2% (inactive).

Consider `Cc1noc(C)c1S(=O)(=O)N(C)C[C@H]1Oc2c(NC(=O)Nc3ccc4c(c3)OCO4)cccc2C(=O)N([C@H](C)CO)C[C@@H]1C`, for which the inhibition is 2.76% (inactive).

`COc1cc(C(=S)N2CCOCC2)cc(OC)c1OC(=O)c1cc([N+](=O)[O-])c(C)c([N+](=O)[O-])c1`: the inhibition was 8.29% (inactive).

Take `O=C1NC(=O)C2C1C(c1ccc([N+](=O)[O-])cc1)=NN2Cc1ccccc1` (centres undefined): the inhibition was 75.4% (active).

As to `COc1cccc(N=c2oc3c(C)ncc(CO)c3cc2C(N)=O)c1`, the inhibition is 84.6% (active).

As for `CCOc1cc(/C=N/NC(=O)c2cccc(S(=O)(=O)N3CCOCC3)c2)ccc1OCC(=O)N(C)C`, the inhibition is 10% (inactive).

On to `O=C(COC(=O)c1cc[n+]([O-])cc1)Nc1ccc(Cl)c(C(F)(F)F)c1`, for which the inhibition is 8.49% (inactive).

As for `Cc1ccsc1C(=O)N/N=C/c1ccc([N+](=O)[O-])cc1`, the inhibition was 53.6% (inactive).

In the case of `C[C@H](CO)N1C[C@H](C)[C@@H](CN(C)C(=O)NC2CCCCC2)Oc2ccc(NC(=O)c3ccncc3)cc2C1=O`, the inhibition was 1.49% (inactive).

Turning to `CC(OC(=O)c1ccc([N+](=O)[O-])cc1)C(=O)NCC1CCCCC1` (centres undefined), the inhibition is 18.2% (inactive).

As for `c1ccc2sc(NN=C3CCCC3)nc2c1`, the inhibition was 3.98% (inactive).
